Source: ChEMBL document CHEMBL3988442, “University of Dundee, Small-Polar-MMV Screening Library” (2021)
Among all 69,000 compounds or so, about 950 (1.4%) showed an effect of 50% or more. Only a selection was taken, and strong results are over-represented in it overall.

System: Mycobacterium tuberculosis
Assay: Cornell M. t heat shock assay; further: in the data most compounds retested in dose-response had high values
Type: functional, organism-based
Design: dose or concentration left out as unconfirmed

| Structure (SMILES) | Percent Effect [%] |
| --- | --- |
| CCN1CCC(CNCc2c[nH]nc2C(C)(C)C)C1.Cl (centres undefined) | 48.77 |
| O=C(c1cccs1)N1CC[C@H]2C[C@@H](c3nnc(C4CC4)o3)O[C@@H]2C1 | 56.75 |
| Cc1ccc(CCNc2nc(-c3ccncc3)nc3c2CCNCC3)o1 | 6.799 |
| Cc1sc(NC(=O)CN(C)CCOc2cccc(F)c2)c(C)c1C | 3.214 |
| CCc1nnc(CN(C)c2nc(C3CCCC3)nc3c2cnn3C)o1 | -3.006 |
| O=C(Cc1ccccc1F)N1C[C@@H]2COC[C@]2(COc2cccnc2)C1.O=C(O)C(F)(F)F | -4.707 |
| O=C(O)C(F)(F)F.O=C(O)C(F)(F)F.c1cnc(N2CCC3(CCN(Cc4ccncc4)CC3)CC2)nc1 | 6.802 |
| CNC(=O)COc1ccc(CNc2cncc(-n3cccn3)n2)cc1 | -4.201 |
| NC(=O)NC(=O)CCN1CCN(c2nccs2)CC1 | 101.5 |
| CCCc1nn(Cc2ccc(Br)s2)c(=O)o1 | 31 |
| COCC(=O)N1CCN(CCn2cccn2)c2nc(C)ccc2C1.O=C(O)C(F)(F)F | -7.36 |
| Cc1ccc(CN2CC[C@@H]3O[C@@H](C(=O)N4CCN(C)CC4)C[C@@H]32)cc1.O=C(O)C(F)(F)F.O=C(O)C(F)(F)F | 25.47 |
| CN(C)[C@@H]1CCN(C(=O)c2ccccn2)[C@H]1Cc1ccncc1 | 0.1149 |
| CCOc1ccccc1-c1cc(N)[nH]n1.Cl | -11.82 |
| Clc1cncc(N2CCCC2c2nnc3n2CCCCC3)n1 (centres undefined) | -7.126 |
| Cc1cc(F)ccc1N1CCC(N2C[C@@H](CN(C)C)[C@@H](CO)C2)CC1 | 101.8 |
| CCCN(C(=O)c1ccccn1)c1nc2c(s1)CCc1c-2cnn1C | 103.2 |
| CCc1ccc(CN2CCC3(CC2)CC(N2CCN(C)CC2)CO3)cc1.O=C(O)C(F)(F)F (centres undefined) | 2.884 |
| O=C(O)C1(Oc2ccc3c(c2)OCO3)CCN(C2CCOCC2)CC1 | -2.757 |
| FC(F)(F)c1ccc(-c2noc3c2CN(CC2CCCO2)CC3)cc1 (centres undefined) | 46.47 |
| Cc1ccc([C@]2(O)CC[C@H]3CN(Cc4cccc(F)c4F)C[C@H]32)nc1.O=C(O)CC(O)(CC(=O)O)C(=O)O | 2.948 |
| NC(=O)NC(=O)CCN1CCN(CC2CC2)c2ccccc21 | -11.96 |
| CCCN1CCN(C(=O)Cn2nc(C(F)(F)F)c(Br)c2C2CC2)CC1 | -16.27 |
| CC(C)n1nc(CN2CCOCC2)c2c1CN(C(=O)c1ccno1)C2.O=C(O)C(F)(F)F | 17.65 |

| Structure (SMILES) | Percent Effect [%] |
| --- | --- |
| CCn1ncc2c1C(COCC1CC1)CN(c1ccc(C)nn1)C2.O=C(O)C(F)(F)F.O=C(O)C(F)(F)F (centres undefined) | 28.05 |
| Cc1noc(C)c1CN1CCC2(CC1)C(c1cnn(C)c1)CC(=O)N2C.O=C(O)C(F)(F)F (centres undefined) | 38.42 |
| Cc1nn(C)cc1CN(Cc1ccccn1)Cc1ccccc1Cl | 53.11 |
| CCC1=N[C@@]2(CC[C@@H]3CN(Cc4ccc(F)cc4)C[C@@H]32)C(=O)N1C.O=C(O)C(F)(F)F | 6.299 |
| COc1cc(CNCC(O)c2ccccc2)cc2c1OCO2.Cl (centres undefined) | -7.292 |
| O=C(O)C(F)(F)F.c1csc(CN2CCn3c(Cn4cncn4)cnc3C2)n1 | -82.66 |
| COCCN1C[C@H]2CC[C@@H]1CN(Cc1nc3ccccc3n1C)C2 | 78.75 |
| C1CC(CO[C@@H]2CC[C@H]3[C@H]2OCCN3CC2CC2)CCO1.O=C(O)C(F)(F)F | -24.78 |
| COc1cccc(CN(C)Cc2ccccc2C#N)c1OC | -6.46 |
| O=C(Cn1c(=O)oc2ccccc21)NCC(O)c1ccc2c(c1)CCO2 (centres undefined) | -3.535 |
| CCNc1ccnc(N2Cc3cnc(CC(C)C)nc3C2)n1 | 35.37 |
| CNC(=O)[C@@H]1C[C@H]2CN(Cc3ccco3)C[C@H]2N1C.O=C(O)C(F)(F)F.O=C(O)C(F)(F)F | -19.75 |
| CNC(=O)c1cccc(CNC(C)c2cc(C)ccc2OC(F)F)c1 (centres undefined) | -18.66 |
| O=C(O)C(F)(F)F.O=C1CC[C@H]2[C@@H](CCN2Cc2ccco2)N1 | 9.652 |
| OC1(CN2CCCCC2)CCN(Cc2c[nH]c(CC3CCCC3)n2)C1 (centres undefined) | 56.92 |
| Cc1cc(N(C)Cc2cc(C)on2)n2nc(C)c(C)c2n1 | 82.43 |
| COc1ccc(-c2noc(CNC(C)Cn3cccn3)n2)c(OC)c1 (centres undefined) | -27.41 |
| c1nc(CCNc2nc(C3CC3)nc3c2CCNCC3)c[nH]1 | -37.66 |
| Cn1ccc(C(=O)N2C[C@@H]3OCCN(c4ncccn4)[C@@H]3C2)n1.O=C(O)C(F)(F)F | -20 |
| CCOc1ccc2nc(CN3CCOC(CN)C3)ccc2c1 (centres undefined) | 16.64 |
| CCC(=O)Nc1cccc(OCC(=O)N[C@@H]2C[C@H]3CC[C@@H]2C3)c1 | -8.125 |
| CC(C)c1cc(C(=O)N2CCCC(n3cncn3)C2)n[nH]1 (centres undefined) | -20.76 |
| CC(C)C[C@H](N)c1nnc(SCC(=O)Nc2ccc(Br)cc2)o1.Cl | 9.958 |
| Br.Cn1cc(CN2CCOC(c3cccc(-c4cncnc4)n3)C2)cn1 (centres undefined) | -10.8 |

| Structure (SMILES) | Percent Effect [%] |
| --- | --- |
| Cc1[nH]c2ccccc2c1-c1ccnc(N[C@@H](C)CO)n1 | -31.62 |
| Fc1ccc(CN2CC[C@H]3O[C@@H](COCC4CCOCC4)CC[C@H]32)cc1.O=C(O)C(F)(F)F | -16.61 |
| Cc1ccc(N2CC[C@H]3C[C@@H](C(=O)N4CCOCC4)O[C@H]3C2)nn1.O=C(O)C(F)(F)F | 9.789 |
| CC(C)c1cc(C(=O)NCC2CCCN(C(C)C)C2)n(C)n1.Cl (centres undefined) | -0.8268 |
| O=C(Nc1ccccn1)c1nc(N2CCCC2)ncc1Cl | -2.485 |
| COc1cc(CNC(C)Cn2cccn2)cc(OC)c1 (centres undefined) | -10.57 |
| O=C(NC1CCS(=O)(=O)C1)c1cn(C2CC2)c(=O)c2ccccc12 (centres undefined) | 62.62 |
| CN(C)C(=O)[C@@H]1C[C@@H]2CCN(C3CCOCC3)C[C@H]2O1.O=C(O)C(F)(F)F | -21.42 |
| COc1ccc(CN(C)c2ccc(-c3nccn3C)nn2)cc1OC | 6.196 |
| COCC(=O)N1CC[C@H]2C[C@H](C)O[C@@H]2C1 | 3.806 |
| CSc1ccc(C(=O)N2CC(=O)N(CC(C)(C)C)CC(O)C2)cc1 (centres undefined) | 67.49 |
| OC1CCN(CCNc2ncc3c(n2)CCN3c2ccccc2)CC1 | -5.755 |
| c1cc(-c2nc3c(c(NCCc4c[nH]cn4)n2)CCNCC3)ccn1 | -32.96 |
| C[C@@H]1CN(CCc2ccccc2)C[C@]12CCN(CC(=O)N(C)C)C2=O.O=C(O)C(F)(F)F | 2.052 |
| Fc1ccc(CN2CCCC3(CCN(Cc4ncc[nH]4)C3)C2)cc1F (centres undefined) | 0.7553 |
| Cc1nc(CN2CCc3nc(NC(C)C)nc(C)c3C2)cs1 | 99.63 |
| Cc1c[nH]c(CN2CCC3(CCCN(Cc4ccc(F)c(F)c4)C3)C2)n1 (centres undefined) | 58.72 |
| O=C(N1CCCO1)[C@@]12CCO[C@@H]1CCN(Cc1cccs1)C2.O=C(O)C(F)(F)F | -21.11 |
| CN(C)[C@@H]1CCN(C(=O)c2ccsc2)[C@H]1Cc1cnn(C)c1 | 4.524 |
| CCc1onc(C)c1C(=O)N1CCN(c2ncc3c(n2)CCOC3)CC1.Cl | -10.25 |
| c1ccc(-c2nc3c(c(NCc4nnc5n4CCC5)n2)CCNC3)cc1 | -1.823 |
| CCCN(C(=O)c1cnccn1)c1nc2c(s1)CCc1c-2cnn1C | -8.207 |
| COc1ccc(CC(=O)N2CC[C@@H](OC)[C@@H]2Cc2cccnc2)cc1.O=C(O)C(F)(F)F | -4.792 |
| CCC(N)C(=O)N1CCC(OCc2ccc(Cl)c(Cl)c2)CC1.Cl (centres undefined) | 20.26 |

| Structure (SMILES) | Percent Effect [%] |
| --- | --- |
| O=C(CCN1CCCN(c2nccs2)CC1)NCC1CCCCC1 | 0.6887 |
| CC(C)CS(=O)(=O)N1C[C@H]2C[C@H](C(=O)N3CCCC3)[C@@H](C1)O2 | 18.86 |
| Cc1csc(CN(C)c2cc(C)nc3c(C)c(C)nn23)n1 | 96.63 |
| CN(C)C(=O)N1CCN(Cc2cnn(C)c2)CC2(CNC(=O)C2)C1.O=C(O)C(F)(F)F (centres undefined) | 0.6854 |
| COc1cc(CNCC(O)c2cccc(F)c2)cc2c1OCO2.Cl (centres undefined) | -9.248 |
| Cl.Cl.Clc1cccc(C[C@@H]2NCCC[C@@H]2Nc2ccccc2)c1 | 104.8 |
| Cc1ccc(C(=O)N2CCC3(CC2)CN(c2ccccn2)CCO3)cc1.O=C(O)C(F)(F)F | -9.264 |
| CC(C)NC(=O)CCC(=O)N1CCC(c2noc3cc(F)ccc23)CC1 | 74.12 |
| CS(=O)(=O)CCNCc1ccc(OCc2cscn2)cc1 | -2.969 |
| COc1ncc(CN2CCCC(c3[nH]ncc3S(C)(=O)=O)C2)cn1 (centres undefined) | -20.65 |
| COc1ccc(CN2CCCC3(CCN(c4ccsc4)C3=O)C2)cc1.O=C(O)C(F)(F)F (centres undefined) | 27.7 |
| CCN1Cc2ccccc2N(C(=O)C2CCC2)CCC1=O | 52.52 |
| COCCNC1(c2ccc(Cl)cc2)CCOCC1 | 20.91 |
| O=C(CCc1ccccc1Br)NS(=O)(=O)c1ccc2c(c1)OCCO2 | 6.065 |
| CCN1CCN(C)C(=O)C12CCN(C(=O)Cc1ccccn1)CC2.O=C(O)C(F)(F)F | 3.493 |
| Cl.Oc1cc(C2CCNCC2)nc(-c2ccsc2)n1 | -3.533 |
| Cc1cccc(CN2CCCn3c(nnc3Cn3cccn3)C2)n1.O=C(O)C(F)(F)F | -30.89 |
| O=C(CN1CCOC(CNc2cccnn2)C1)N1CCCCC1 (centres undefined) | 57.16 |
| CCCc1ccc(OC23CCCN(CC2)C3)c(OC)c1 (centres undefined) | 85.22 |
| O=C(O)C(F)(F)F.O=C(O)C(F)(F)F.O=C(O)C(F)(F)F.c1ccc(NCc2cn3c(n2)CN(Cc2cccnc2)CC3)nc1 | 2.185 |
| O=C(O)C(F)(F)F.c1cc(COC[C@H]2CCC[C@]23CNCCO3)ccn1 | 31.7 |
| Cc1sc2nc(CCN)nc(N3CCN(S(C)(=O)=O)CC3)c2c1C | 12.46 |
